Screen size: about 63,000 compounds; about 1,100 (1.7%) were called active. Rule as the data show it: active = cytotoxicity above about 50%; inactive = the rest. Shown is part of a subset that was picked to be rich in actives. Results with a measured potency or affinity are listed apart.
Test: HPDE-C7 pancreatic duct cell viability loss – fluorescence, HTS (AID 430);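 also: cells exposed to compound for 48 hours before viability readout; 0% = vehicle and 100% = reference cytotoxic drug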
Settings: HPDE-C7 pancreatic duct cells viability, at 10 µM, stronger effect = higher value

SMILES | cytotoxicity
CNc1ccccc1-c1nc2ccccc2n(C)c1=O | 56.7% (active)
CC(=O)Nc1ccc(-c2cn3ccsc3n2)cc1 | 10.2% (inactive)
CC(C)(C)C1CCc2nc(NC(=O)Cc3cn4ccsc4n3)sc2C1 (stereo unspecified) | 57.3% (active)
Cc1ccccc1S(=O)(=O)Cc1ccc(C(=O)N2CCN(c3cccc(C)c3C)CC2)o1 | 87.9% (active)
O=C1NC(c2ccccc2)(C(F)(F)F)SC2=NCCCN12 (stereo unspecified) | -2.2% (inactive)
COc1ccc(N2C(=O)CSC23C(=O)Nc2ccccc23)cc1OC (stereo unspecified) | -18.4% (inactive)
COc1ccc(CCn2nnnc2C(CC(C)C)N2CCC(C(N)=O)CC2)cc1OC (stereo unspecified) | -10.9% (inactive)
CCOc1ccc2[nH]c(=O)c(CN(Cc3ccco3)C(=O)c3ccc(Br)cc3)cc2c1 | 22.7% (inactive)
CS(=O)(=O)N1CCc2cc(S(=O)(=O)Nc3ccc4oc5c(c4c3)CCCC5)ccc21 | 80% (active)
Cc1ccc(S(=O)(=O)Cn2nnnc2C(C(C)C)N2CCN(Cc3ccco3)CC2)cc1 (stereo unspecified) | -0.6% (inactive)
Cc1cccc(S(=O)(=O)Nc2cccc(-c3cn4ccsc4n3)c2)c1 | 36.1% (inactive)
COc1ccc(-c2n[nH]c(C)c2-c2ccc(Cl)cc2)c(O)c1OC | -29.4% (inactive)
CC1=CC(C)(C)N(C(=O)c2ccc(F)cc2)c2cc3c(cc21)OCO3 | -5.1% (inactive)
CCCn1c(SCC(=O)Nc2nnc(CC)s2)nnc1-c1ccco1 | -5% (inactive)
Cc1csc2ncc(C(=O)Nc3ccc4c(c3)OCCO4)c(=O)n12 | -20.4% (inactive)
O=C(Nn1cnnc1)c1cc(-c2ccccn2)nc2ccccc12 | 2.7% (inactive)
CCc1cc2c(N3CCN(c4ccccc4)CC3)ncnc2s1 | 75.1% (active)
CC1CC(=O)N(CC(=O)N2CCCC2)c2ccccc2S1 (stereo unspecified) | -19.6% (inactive)
Cn1cc(C(=O)N2CCN(C(=O)c3ccco3)CC2)c2c3ccccc3n(C)c2c1=O | -1.4% (inactive)
COc1ccc(-c2nc(SCC(=O)NCc3ccco3)c(-c3ccccc3)[nH]2)cc1OC | -5.2% (inactive)
O=C(NC1CCCc2ccccc21)C1CCN(S(=O)(=O)c2cccc3nonc23)CC1 (stereo unspecified) | -29.1% (inactive)
CCc1cccc(NC(=O)Cn2cccc2)c1 | 2.1% (inactive)
O=C(CSc1nnc(-c2cnccn2)n1Cc1ccco1)c1ccccc1 | -4.8% (inactive)
CCCCc1ccc(NC(=O)COCC)cc1 | -12.8% (inactive)

SMILES | cytotoxicity
O=S(=O)(c1ccc(Cl)cc1)N1CCSC1c1ccco1 (stereo unspecified) | 8.1% (inactive)
Cc1ccc2[nH]c(=O)c(CN(Cc3nnnn3Cc3ccccc3)C3CCCC3)cc2c1 | -16.4% (inactive)
COc1ccc2cc(CN(Cc3ccco3)C(c3nnnn3C3CCCCC3)C(C)C)c(=O)[nH]c2c1 (stereo unspecified) | -35.5% (inactive)
COc1ccccc1NC(=O)c1nc[nH]c1C(=O)Nc1ccccc1OC | 17% (inactive)
O=C(Oc1ccc2c(c1)OCO2)c1ccncc1 | 10.6% (inactive)
O=C(NCC1CCCO1)C1CCCN(S(=O)(=O)c2cccc3nsnc23)C1 (stereo unspecified) | -15% (inactive)
O=C(O)c1cccnc1Oc1ccccc1 | -7% (inactive)
O=C(Nc1cccc2ncccc12)c1cccnc1 | -4.6% (inactive)
COc1ccc(CN(C(=O)CSc2nnc(-c3ccccc3F)o2)c2ccc(F)cc2)cc1 | 6.6% (inactive)
O=C1CC(c2ccco2)CC2=C1C1c3ccccc3C(=O)N1c1ccccc1N2 (stereo unspecified) | 64.9% (active)
Cc1ccc2nc(-c3ccccn3)cc(C(=O)N3CCN(c4ncccn4)CC3)c2c1 | 8.9% (inactive)
CCOC(=O)N1CCC2(CC1)C(C(=O)C13CC4CC(CC(C4)C1)C3)C2(C#N)C#N (stereo unspecified) | -15.7% (inactive)
O=C(Oc1cccc(Br)c1)c1cccnc1 | -5% (inactive)
Fc1cccc(CSc2ncnc3c2oc2ccccc23)c1 | 12.4% (inactive)
N=c1c2c(-c3ccccc3)c(-c3ccccc3)oc2ncn1CCN1CCOCC1 | 29.3% (inactive)
CC(=O)Nc1nc(C)nc(-c2ccccc2)c1C(C)=O | -1.8% (inactive)
CCC(C)N(C(=O)Cn1nnc2ccccc21)C(C(=O)NCc1ccco1)c1cccc(OC)c1 (stereo unspecified) | -10.2% (inactive)
CCCn1c(NC(=O)c2ccc(C)cc2)nc2ccccc21 | -34.1% (inactive)
Cc1ccc(/C(O)=C2\C(=O)C(=O)N(c3cc(C)on3)C2c2cccc(Cl)c2)cc1 (stereo unspecified) | 51.8% (active)
CCOC(=O)c1oc2ccc(S(=O)(=O)N3CCC(C)CC3)cc2c1C | 16.8% (inactive)
COc1cccc(OCc2nc3ncc(Br)cc3[nH]2)c1 | 61.9% (active)
Cc1ccc(-n2ncc3c(=O)n(Cc4ccccn4)cnc32)cc1C | 8.3% (inactive)
CCOc1ccc2nc(-c3ccccc3)[nH]c2c1 | 56.7% (active)
Cc1ccc(Cl)cc1N1CCN(Cc2nc3c(c(=O)[nH]c(=O)n3C)n2Cc2ccccc2F)CC1 | 112% (active)

SMILES | cytotoxicity
O=C(COC(=O)C1COc2ccccc2O1)NC(=O)NC1CCCC1 (stereo unspecified) | -11.8% (inactive)
COc1ccccc1OCC(O)Cn1c(Br)nc2c1c(=O)[nH]c(=O)n2C (stereo unspecified) | 2.9% (inactive)
O=c1oc2ccc3ccccc3c2cc1-c1nnc(-c2ccccc2)o1 | 13.4% (inactive)
N=c1n(CC(=O)O)c2ccccc2n1Cc1ccccc1Cl | -13.9% (inactive)
CCOC(=O)CSC1=C(C#N)C(c2ccccc2OC)CC(=O)N1 (stereo unspecified) | 54.9% (active)
CCOc1cc(C2C(C#N)=C(N)Oc3n[nH]c(CC)c32)ccc1OCCN1CCOCC1 (stereo unspecified) | -1.8% (inactive)
CCCOc1ccc(NC2=CC(=O)CC(C)(C)C2)cc1 | -2.4% (inactive)
CC1Cc2ccccc2N1C(=O)CSc1nnc(NC(=O)Cc2cccs2)s1 (stereo unspecified) | -10% (inactive)
O=S1(=O)Nc2c(ccc3cccnc23)-c2ccccc21 | 90.9% (active)
Cc1cc(C)n(-c2nc3c(c(=O)[nH]c(=O)n3C)n2CCc2ccccc2)n1 | 5.1% (inactive)
Cc1cc(C)n(CC(=O)n2c3c(c4ccccc42)CCCC3)n1 | -18.6% (inactive)
CCc1nc(N2CCN(C(=O)c3ccccc3)CC2)c(C#N)c2c1COC(C)(C)C2 | -1% (inactive)
O=C1CN(C(=O)COC(=O)COc2ccc3c(c2)CCC3)c2ccccc2N1 | 2.9% (inactive)
Cc1ccc(Cn2c(=N)c(C(=O)NCc3ccco3)cc3c(=O)n4ccccc4nc32)cc1 | -10.8% (inactive)
CCOC(=O)CCn1nc(-c2ccccc2)cc1N | -7.8% (inactive)
N#Cc1c(-c2ccccc2)cc(C2CC2)nc1N | -2.8% (inactive)
CCOc1ccc(CCNC(=O)C2CCN(c3nn4c(=O)cc(C)nc4s3)CC2)cc1OCC | -6.6% (inactive)
Nc1nnc(SCc2ccccc2Cl)s1 | 8.4% (inactive)
COc1ccc(NC(=O)CNc2cccc(C#N)c2)cc1Cl | 2.9% (inactive)
Cc1cccc(N2CCN(C(=O)c3ccc(N4CCCC4=O)cc3)CC2C)c1 (stereo unspecified) | -1.7% (inactive)
OCCN1CCN(c2nc(-c3ccccc3)c3cc(Cl)ccc3n2)CC1 | 67.2% (active)
OCC(CO)(CO)N=Cc1cc(Br)ccc1O | 8.1% (inactive)
O=c1c2ccccc2c(C=NCCO)c(O)n1-c1ccccc1 | 1.2% (inactive)
COc1ccc(-c2nnc(Nc3nc4c(OC)cccc4s3)o2)cc1 | 85.9% (active)

SMILES | cytotoxicity
Cc1oc(-c2ccc(Cl)cc2)nc1CN1CCC(C(=O)NCc2cccnc2)CC1 | -28.8% (inactive)
COc1cc(S(=O)(=O)n2nnc3ccccc32)c(OC)cc1Cl | 60.8% (active)
CN(C(=O)C12CC3CC(CC(C3)C1)C2)C1CCS(=O)(=O)C1 (stereo unspecified) | -5.1% (inactive)
Cc1oc(-c2cccc(Cl)c2)nc1CN1CCC(C(=O)N2CCN(c3ccccn3)CC2)CC1 | 15.5% (inactive)
CCN(c1cccc(C(F)(F)F)c1)S(=O)(=O)c1ccc2c(c1)CCN2C(=O)C1CC1 | -11.3% (inactive)
COC(=O)c1cc2c(cc1Cl)SC(=NCCCN1CCOCC1)NS2(=O)=O | -1.2% (inactive)
Cc1ccc(OCCn2c(C)c(/C=N/n3cnnc3)c3ccccc32)cc1 | 41% (inactive)
COc1ccc(CCNC(=O)C2CCCN(S(=O)(=O)c3cccc4nonc34)C2)cc1OC (stereo unspecified) | -21.9% (inactive)
N#CC1=C(N)C(C#N)(C#N)[C@H](c2ccoc2)[C@H]2CN(Cc3ccccc3)CC=C12 | 72% (active)
COc1ccc(-c2nnc(NC(=O)c3cc(Cl)ccc3Cl)o2)cc1 | 33.1% (inactive)
O=C1c2oc3ccc(Br)cc3c(=O)c2C(c2cccnc2)N1Cc1ccco1 (stereo unspecified) | -14.2% (inactive)
CCOc1cc(C#N)c(NC(=O)c2ccnn2C)cc1OCC | 23.5% (inactive)
c1ccc2[nH]c(CN3CCN(c4ncnc5c4oc4ccccc45)CC3)nc2c1 | -2.8% (inactive)
CCOC(=O)CSc1nnc(-c2ccc(S(=O)(=O)N3CCC(C)CC3)cc2)o1 | 2% (inactive)
CCOc1ccc2[nH]c3c(N4CCN(c5ccccn5)CC4)ncnc3c2c1 | 62.5% (active)
CCCn1c(NC(=O)c2ccccc2)nc2ccccc21 | -20.2% (inactive)
COc1cccc(CNc2nc3ccccc3n2CCN2CCCCC2)c1 | 11.1% (inactive)
CCCCCCc1cc2cc(-c3nnc(-c4ccccc4O)o3)c(=O)oc2cc1O | 62.7% (active)
CCOc1ccc2noc3c2c1C(=O)c1ccccc1-3 | 29.3% (inactive)
O=S1(=O)C=C(Sc2nc3ccccc3s2)c2ccccc21 | 109% (active)
CCOCCSC1=C(C#N)C(c2cccs2)C(C(C)=O)=C(C)N1 (stereo unspecified) | 4.5% (inactive)
CN1CCCN(CC(O)COCc2cccs2)CC1 (stereo unspecified) | 0.9% (inactive)
Cc1ccc2oc3c(c(=O)c2c1)C(c1ccc(F)cc1)N(CCCN1CCOCC1)C3=O (stereo unspecified) | -11.5% (inactive)
O=C(CCCOc1ccc(Cl)cc1Cl)N1CCN(c2ccccn2)CC1 | 3.1% (inactive)

Reference: PubChem BioAssay AID430 (Sanford-Burnham Center for Chemical Genomics, 2006)
